Assay results: PubChem BioAssay (Tox21)
Values joined by “and” are separate entries in the source; they are usually repeats but may differ in a detail not shown here. Identical values can stand only once. Results filed as inconclusive are left out. Where a call stands in place of a potency, no number is given. Some compounds were tested as several samples or in several runs, with calls that do not always agree. Active and inactive are the calls of the source. Unless noted, the call rests on the fitted dose curve; in most records, active means well fitted curve in the direction sought with a large enough effect in the repeat runs; inconclusive means weak or mixed curves; inactive means no such curve, though single readings can be large; an effect the other way counts as inactive or inconclusive.

Columns and labels:
[1] = qHTS assay to identify small molecule antagonists of the estrogen related receptor (ERR) signaling pathway from Tox21 library (AID 1224848); conditions: ERR reporter cell line, luciferase antagonist mode, 18 h; series mostly up to 92.4 µM; further: nearly all actives have a fitted effect of over 50% in size; further: potency means the concentration at half of the fitted maximal effect
Procedure, shortened: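 Compounds dissolved in DMSO are pin-transferred onto ERR reporter cells (2,000 per well) that have settled for 6 h at 37 C. Plates then incubate 18 h at 37 C before ONE-Glo luciferase reagent and a luminescence read 30 min later.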

[2] = qHTS assay to identify small molecule agonists of the estrogen related receptor (ERR) signaling pathway from Tox21 library (AID 1224849; calls by dose curve; further: nearly all actives have a fitted effect of over 15% in size); conditions: ERR reporter cell line, ONE-Glo luciferase, 18 h
Procedure, shortened: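 Quantitative HTS in agonist format: NTP ERR cell line, compounds transferred in DMSO after 6 h plating, 18 h incubation at 37 C, ONE-Glo luminescence endpoint.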

[3] = qHTS RealTime-Glo MT Cell Viability Assay in HepG2 cells - 24 hour (AID 1224867); conditions: RealTime-Glo luminescence; series mostly up to 76.8 µM; further: nearly all actives have a fitted effect of over 50% in size; further: potency means the concentration at half of the fitted maximal effect
Procedure, shortened: (§1)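 HepG2 cells were seeded at 600 cells/well together with NanoLuc luciferase and a cell-permeant prosubstrate, preincubated 5 h at 37 C/5% CO2, then pin-dosed with compounds in DMSO. Nonlytic luminescence from viable cells was read at each time point.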

[4] = A CellTox Green Cytotoxicity Assay to monitor cytotoxicity in HEK293 cells - 0 hour (AID 1224869); conditions: CellTox Green fluorescence; series mostly up to 76.8 µM; further: nearly all actives have a fitted effect of over 50% in size
Procedure, shortened: (§2)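 Dead-cell fluorescence measured kinetically: asymmetric cyanine dye, HEK293, 600 cells/well, 5 h settle, 23 nL cpd/DMSO, 37 C, reads 0–40 h every 8 h.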

[5] = qHTS RealTime-Glo MT Cell Viability Assay in HepG2 cells - 40 hour (AID 1224870); conditions: RealTime-Glo luminescence; series mostly up to 76.8 µM; further: nearly all actives have a fitted effect of over 50% in size; further: potency means the concentration at half of the fitted maximal effect
Procedure, shortened: (§3)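 HepG2 cells (600/well) mixed with RealTime-Glo MT reagent, settled 5 h at 37 C/5% CO2 before compound addition. Nonlytic NanoLuc luminescence from viable-cell prosubstrate reduction read repeatedly during 40 h treatment at 37 C.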

[6] = A CellTox Green Cytotoxicity Assay to monitor cytotoxicity in HEK293 cells - 40 hour (AID 1224871); conditions: CellTox Green fluorescence; series mostly up to 76.8 µM; further: nearly all actives have a fitted effect of over 45% in size; further: potency means the concentration at half of the fitted maximal effect
Procedure, shortened: as §2

[7] = qHTS RealTime-Glo MT Cell Viability Assay in HEK293 cells - 40 hour (AID 1224874); conditions: RealTime-Glo luminescence; max response: stronger effect = lower value; further: nearly all actives have a fitted effect of over 50% in size; further: potency means the concentration at half of the fitted maximal effect
Procedure, shortened: (§4)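 600 HEK293 cells per well, dispensed already mixed with RealTime-Glo MT reagents. Compound dosing came 5 h later. The same wells were read for luminescence at 0, 8, 16, 24, 32 and 40 h of exposure at 37 C.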

[8] = A CellTox Green Cytotoxicity Assay to monitor cytotoxicity in HEK293 cells - 24 hour (AID 1224875); conditions: CellTox Green fluorescence; series mostly up to 76.8 µM; further: nearly all actives have a fitted effect of over 45% in size
Procedure, shortened: as §2

[9] = A CellTox Green Cytotoxicity Assay to monitor cytotoxicity in HepG2 cells - 16 hour (AID 1224876); conditions: CellTox Green fluorescence; series mostly up to 76.8 µM; further: nearly all actives have a fitted effect of over 45% in size; further: potency means the concentration at half of the fitted maximal effect
Procedure, shortened: (§5)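 First, HepG2 cells (600/well) mixed with reagent were plated; second, after 5 h at 37 C they received compounds via pintool; third, fluorescence was measured at 0 h through 40 h at 8 h intervals.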

[10] = qHTS RealTime-Glo MT Cell Viability Assay in HepG2 cells - 32 hour (AID 1224877); conditions: RealTime-Glo luminescence; series mostly up to 76.8 µM; further: nearly all actives have a fitted effect of over 55% in size; further: potency means the concentration at half of the fitted maximal effect
Procedure, shortened: as §1

[11] = A CellTox Green Cytotoxicity Assay to monitor cytotoxicity in HepG2 cells - 40 hour (AID 1224879); conditions: CellTox Green fluorescence; series mostly up to 76.8 µM; further: nearly all actives have a fitted effect of over 40% in size; further: potency means the concentration at half of the fitted maximal effect
Procedure, shortened: as §5

[12] = qHTS RealTime-Glo MT Cell Viability Assay in HEK293 cells - 0 hour (AID 1224880); conditions: RealTime-Glo luminescence; series mostly up to 76.8 µM; further: top concentration of the series differs between compounds; nearly all actives have a fitted effect of over 45% in size
Procedure, shortened: as §4

[13] = qHTS assay to identify small molecule agonists of the hypoxia (HIF-1) signaling pathway (AID 1224846; active means well fitted activation curve with a large enough effect in the signal ratio in the repeat runs, not every such curve was filed as active; the % refers to the signal ratio); conditions: HRE-bla ME-180 cells, beta-lactamase ratio, 17 h; series mostly up to 76.8 µM
Procedure, shortened: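 Agonist mode reporter screen. ME-180 cells stably expressing bla under HRE control received test compounds in DMSO for 17 hrs (37C, 5% CO2), and beta-lactamase activity was then detected with the CCF4-AM FRET substrate.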

[14] = qHTS RealTime-Glo MT Cell Viability Assay in HEK293 cells - 32 hour (AID 1224868); conditions: RealTime-Glo luminescence; series mostly up to 76.8 µM; further: nearly all actives have a fitted effect of over 50% in size; further: potency means the concentration at half of the fitted maximal effect
Procedure, shortened: (§6)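 HEK293 cells were seeded at 600 cells/well together with NanoLuc luciferase and cell-permeant prosubstrate, preincubated 5 h at 37 C/5% CO2, then given compound in DMSO by pintool. Luminescence from viable-cell prosubstrate reduction was read repeatedly over 40 h.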

[15] = qHTS RealTime-Glo MT Cell Viability Assay in HEK293 cells - 16 hour (AID 1224872); conditions: RealTime-Glo luminescence; series mostly up to 76.8 µM; further: nearly all actives have a fitted effect of over 50% in size; further: potency means the concentration at half of the fitted maximal effect
Procedure, shortened: as §6

[16] = qHTS RealTime-Glo MT Cell Viability Assay in HepG2 cells - 8 hour (AID 1224873); conditions: RealTime-Glo luminescence; series mostly up to 76.8 µM; further: nearly all actives have a fitted effect of over 55% in size
Procedure, shortened: as §3

[17] = A CellTox Green Cytotoxicity Assay to monitor cytotoxicity in HepG2 cells - 24 hour (AID 1224878); conditions: CellTox Green fluorescence; series mostly up to 76.8 µM; further: nearly all actives have a fitted effect of over 45% in size
Procedure, shortened: as §5

[18] = at 92.4 µM (top of the series) unless noted

| SMILES | Potency [1] | activity change, positive = activation [2, 18] | Potency [3] | Potency [4] | Potency [5] | Potency [6] | Potency [7] | Potency [8] | Potency [9] | Potency [10] | Potency [11] | Potency [12] | outcome [13] | Potency [14] | Potency [15] | Potency [16] | max response [7] | activity change, positive = activation ([2]; at 42.5 µM (top of the series)) | activity change, positive = activation ([2]; at 92.4 µM (top of the series)) | Potency [17] |
| --- | --- | --- | --- | --- | --- | --- | --- | --- | --- | --- | --- | --- | --- | --- | --- | --- | --- | --- | --- | --- |
| COc1cccc2c1C(=O)c1c(O)c3c(c(O)c1C2=O)C[C@@](O)(C(=O)CO)CC3OC1CC(N2CCOC(OC)C2)C(O)C(C)O1 (stereo partly specified) | inactive | -10.4% [at 42.5 µM] (inactive) | 1900 nM (active) | inactive | 33.8 nM (active) | inactive | 21.3 nM (active) | inactive | 23900 nM (active) | 42.5 nM (active) | 42.5 nM (active) | inactive |  |  |  |  |  |  |  |  |
| CCCCOCN(C(=O)CCl)c1c(CC)cccc1CC | 27.3 µM (active) | -62.9% (inactive) |  | inactive |  |  |  | inactive | inactive |  |  | inactive | inactive | inactive | inactive | inactive | -10.8% (inactive) |  |  |  |
| Clc1ccc(C(c2ccccc2Cl)C(Cl)(Cl)Cl)cc1 (stereo unspecified) | 61.5 µM (active) and 40.2 µM (active) |  | inactive | inactive | inactive | 43.9 µM (active) and inactive | 49300 nM (active) | inactive | inactive | inactive | inactive | inactive |  | 49.3 µM (active) and inactive | 49.3 µM (active) and inactive | inactive | -21.7% (inactive) | -15.1% (inactive) | -41.5% (inactive) | inactive |
